Data on 2 sequences can be found in paper PMC7862700, “An all-to-all approach to the identification of sequence-specific readers for epigenetic DNA modifications on cytosine”.

Test in all cases: DAPPL (digital affinity profiling via proximity ligation, sequencing); 10 mM Tris-HCl pH 7.5, 50 mM NaCl, 1 mM DTT, 4% glycerol, room temperature, 30 min; GST-TFs on glutathione beads, 16-mer random dsDNA library, 0.1% formaldehyde crosslink after washing; high values mean tight binding
Holding throughout (settings): protein: recombinant; tags: N-terminal GST; dsDNA, one strand shown

In one assay the target is T1, ELK3 (Homo sapiens, UniProt P41970 1-407).
T1 sequence: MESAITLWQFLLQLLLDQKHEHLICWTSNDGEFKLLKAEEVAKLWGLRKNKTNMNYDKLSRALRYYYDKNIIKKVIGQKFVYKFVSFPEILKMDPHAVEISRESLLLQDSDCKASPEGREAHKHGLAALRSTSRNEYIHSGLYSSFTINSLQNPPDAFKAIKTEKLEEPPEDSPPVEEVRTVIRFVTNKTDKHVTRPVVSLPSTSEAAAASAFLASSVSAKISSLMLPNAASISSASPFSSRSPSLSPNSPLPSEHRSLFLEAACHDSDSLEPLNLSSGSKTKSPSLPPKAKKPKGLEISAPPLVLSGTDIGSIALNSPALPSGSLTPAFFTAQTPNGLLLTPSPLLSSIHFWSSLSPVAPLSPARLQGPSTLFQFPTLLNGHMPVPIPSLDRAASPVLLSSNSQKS
In a few lines: (§1)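 Sequencing on an Illumina NextSeq500 followed washing, crosslinking with 0.1% formaldehyde, proximity ligation (BsaI/T4 ligase, 1 h, 37 °C) and PCR amplification of pools that had been incubated for 30 min at room temperature with 200 nmole of a random double-stranded 16-mer DNA library in Tris/NaCl/DTT/glycerol buffer. Each pool held DNA-barcoded human transcription factors, expressed in yeast as GST fusions and captured on glutathione beads, plus a tag-only sample. Binding signal is a hexamer's read frequency for a factor divided by its frequency in the tag-only sample.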

The target in the next assay is ETV5 (Homo sapiens, UniProt P41161 1-510). Summed up:
as §1

A further assay has as its target T2, ELK4 (Homo sapiens, UniProt P28324-2 1-405).
T2 sequence: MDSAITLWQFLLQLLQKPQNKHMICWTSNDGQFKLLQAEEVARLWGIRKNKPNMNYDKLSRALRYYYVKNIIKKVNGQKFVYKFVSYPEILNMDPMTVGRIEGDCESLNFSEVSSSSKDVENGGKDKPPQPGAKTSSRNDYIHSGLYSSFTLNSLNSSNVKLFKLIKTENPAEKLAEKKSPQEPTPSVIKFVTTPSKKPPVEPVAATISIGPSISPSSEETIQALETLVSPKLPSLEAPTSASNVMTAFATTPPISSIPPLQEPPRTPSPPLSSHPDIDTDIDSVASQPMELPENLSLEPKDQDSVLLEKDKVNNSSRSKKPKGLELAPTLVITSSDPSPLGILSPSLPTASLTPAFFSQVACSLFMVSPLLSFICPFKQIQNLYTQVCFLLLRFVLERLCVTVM
In a few lines: as §1

A further assay addresses ETV1 (Homo sapiens, UniProt P50549 1-477). In a few lines:
as §1

Another assay has as its target T3, ETV3L (Homo sapiens, UniProt Q6ZN32 1-361).
T3 sequence: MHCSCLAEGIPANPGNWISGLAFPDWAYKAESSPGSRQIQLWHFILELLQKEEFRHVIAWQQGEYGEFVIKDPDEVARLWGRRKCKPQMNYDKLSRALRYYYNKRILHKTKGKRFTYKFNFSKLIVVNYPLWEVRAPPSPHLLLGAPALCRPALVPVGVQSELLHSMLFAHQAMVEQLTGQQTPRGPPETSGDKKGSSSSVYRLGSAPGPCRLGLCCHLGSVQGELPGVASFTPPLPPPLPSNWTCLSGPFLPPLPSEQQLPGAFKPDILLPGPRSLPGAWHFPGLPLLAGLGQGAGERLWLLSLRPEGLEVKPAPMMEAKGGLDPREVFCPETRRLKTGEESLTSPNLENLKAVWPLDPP
Summed up: as §1

The next assay has as its target T4, ETV7 (Homo sapiens, UniProt Q9Y603 1-341).
T4 sequence: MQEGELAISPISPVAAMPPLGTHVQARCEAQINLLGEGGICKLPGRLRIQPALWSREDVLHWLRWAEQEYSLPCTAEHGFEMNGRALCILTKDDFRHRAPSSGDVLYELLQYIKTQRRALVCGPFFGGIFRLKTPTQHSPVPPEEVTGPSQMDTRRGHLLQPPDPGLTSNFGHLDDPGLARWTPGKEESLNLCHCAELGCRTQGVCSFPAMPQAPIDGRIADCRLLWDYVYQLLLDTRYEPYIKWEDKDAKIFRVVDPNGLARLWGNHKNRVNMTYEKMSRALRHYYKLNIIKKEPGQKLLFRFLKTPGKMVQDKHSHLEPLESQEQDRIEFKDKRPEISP
Summed up:
as §1

Another assay has as its target ETV6 (Homo sapiens, UniProt P41212 1-452). In a few lines:
as §1

In a further assay the target is SPIB (Homo sapiens, UniProt Q01892 1-262). Summed up: as §1
A further assay deals with T5, ETS2 (Homo sapiens, UniProt P15036 1-469).
T5 sequence: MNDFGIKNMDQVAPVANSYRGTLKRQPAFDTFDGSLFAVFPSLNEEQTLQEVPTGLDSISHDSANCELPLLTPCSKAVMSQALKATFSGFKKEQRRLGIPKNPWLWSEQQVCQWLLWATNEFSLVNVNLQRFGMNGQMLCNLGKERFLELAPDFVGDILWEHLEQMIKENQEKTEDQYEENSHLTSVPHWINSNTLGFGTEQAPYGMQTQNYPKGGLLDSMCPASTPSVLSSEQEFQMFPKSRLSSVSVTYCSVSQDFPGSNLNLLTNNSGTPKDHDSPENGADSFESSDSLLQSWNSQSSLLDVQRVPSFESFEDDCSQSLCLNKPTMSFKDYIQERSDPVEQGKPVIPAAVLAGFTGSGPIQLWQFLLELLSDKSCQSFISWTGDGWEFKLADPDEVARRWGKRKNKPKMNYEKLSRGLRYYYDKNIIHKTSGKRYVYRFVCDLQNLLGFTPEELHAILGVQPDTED
In a few lines:
as §1

Sequence of ETV1 (P50549 whole entry): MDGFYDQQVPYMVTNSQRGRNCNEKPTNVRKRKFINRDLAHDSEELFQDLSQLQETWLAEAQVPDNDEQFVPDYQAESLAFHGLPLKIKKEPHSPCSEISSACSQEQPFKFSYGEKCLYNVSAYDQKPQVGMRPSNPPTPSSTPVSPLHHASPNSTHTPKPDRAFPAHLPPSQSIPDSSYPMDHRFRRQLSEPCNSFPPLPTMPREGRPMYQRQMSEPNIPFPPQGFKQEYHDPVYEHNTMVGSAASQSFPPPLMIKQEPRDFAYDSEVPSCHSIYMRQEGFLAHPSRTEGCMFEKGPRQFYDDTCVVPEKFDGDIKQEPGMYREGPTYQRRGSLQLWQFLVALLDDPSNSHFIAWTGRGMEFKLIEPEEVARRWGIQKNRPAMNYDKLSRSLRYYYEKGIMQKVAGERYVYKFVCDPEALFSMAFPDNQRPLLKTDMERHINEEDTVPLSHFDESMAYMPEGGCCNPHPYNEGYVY
Sequence of ETV5 (P41161 whole entry): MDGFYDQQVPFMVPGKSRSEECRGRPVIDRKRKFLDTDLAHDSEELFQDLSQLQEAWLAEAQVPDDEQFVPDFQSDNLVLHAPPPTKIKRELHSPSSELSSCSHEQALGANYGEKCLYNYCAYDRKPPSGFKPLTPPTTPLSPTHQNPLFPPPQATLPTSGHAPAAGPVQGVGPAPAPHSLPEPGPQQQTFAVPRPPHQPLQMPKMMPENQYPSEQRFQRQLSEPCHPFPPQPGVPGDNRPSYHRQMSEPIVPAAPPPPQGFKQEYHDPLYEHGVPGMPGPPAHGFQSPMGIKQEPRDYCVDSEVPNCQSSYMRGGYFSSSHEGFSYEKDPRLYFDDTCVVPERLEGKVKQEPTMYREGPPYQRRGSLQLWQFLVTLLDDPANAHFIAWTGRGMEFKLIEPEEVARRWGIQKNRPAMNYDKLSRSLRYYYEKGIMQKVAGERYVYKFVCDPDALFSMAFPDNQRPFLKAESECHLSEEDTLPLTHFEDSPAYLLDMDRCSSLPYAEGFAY
Sequence of ETV6 (P41212 whole entry): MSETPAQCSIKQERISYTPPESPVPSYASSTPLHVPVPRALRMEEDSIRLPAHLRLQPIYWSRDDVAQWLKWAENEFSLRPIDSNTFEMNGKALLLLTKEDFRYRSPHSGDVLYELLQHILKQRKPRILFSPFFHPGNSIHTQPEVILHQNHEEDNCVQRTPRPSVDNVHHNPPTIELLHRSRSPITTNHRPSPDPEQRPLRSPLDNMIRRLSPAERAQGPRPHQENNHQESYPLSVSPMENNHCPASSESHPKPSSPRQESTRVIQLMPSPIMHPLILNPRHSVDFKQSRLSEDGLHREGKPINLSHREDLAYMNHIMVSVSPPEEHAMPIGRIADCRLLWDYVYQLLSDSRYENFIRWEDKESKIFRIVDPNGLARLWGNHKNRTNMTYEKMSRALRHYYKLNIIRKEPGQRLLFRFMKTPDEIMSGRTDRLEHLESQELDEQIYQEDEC
Sequence of SPIB (Q01892 whole entry): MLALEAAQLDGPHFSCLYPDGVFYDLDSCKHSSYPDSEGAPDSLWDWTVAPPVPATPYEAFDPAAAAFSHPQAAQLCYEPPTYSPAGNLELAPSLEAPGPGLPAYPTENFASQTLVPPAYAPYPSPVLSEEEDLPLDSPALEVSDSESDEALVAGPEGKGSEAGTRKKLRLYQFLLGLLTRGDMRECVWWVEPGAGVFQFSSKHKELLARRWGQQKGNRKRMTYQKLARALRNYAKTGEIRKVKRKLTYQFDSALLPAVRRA

With AGCGGC, the binding signal in the assay with ELK3 was 1.03 fold enrichment (6-mer frequency, TF over GST control); in the assay with ETV5, 1.03 fold enrichment (6-mer frequency, TF over GST control); in the assay with ELK4 it was 1 fold enrichment (6-mer frequency, TF over GST control); in the assay with ETV1, 1.09 fold enrichment (6-mer frequency, TF over GST control); in the assay with ETV3L, 1.01 fold enrichment (6-mer frequency, TF over GST control); with ETV7, 1.01 fold enrichment (6-mer frequency, TF over GST control). For the same sequence, the binding signal with ETV6 is 1.15 fold enrichment (6-mer frequency, TF over GST control).
Take GGGTAT: the binding signal with SPIB is 1.02 fold enrichment (6-mer frequency, TF over GST control); with ELK3, 1.04 fold enrichment (6-mer frequency, TF over GST control); with ETV5 it was 1.02 fold enrichment (6-mer frequency, TF over GST control); with ELK4, 1.1 fold enrichment (6-mer frequency, TF over GST control); with ETV1, 1.01 fold enrichment (6-mer frequency, TF over GST control); in the assay with ETS2, 1.02 fold enrichment (6-mer frequency, TF over GST control). In addition, in the assay with ETV7, the binding signal was 1.02 fold enrichment (6-mer frequency, TF over GST control).
